Experimental data: the supplement of paper PMC9023506
Structures can show the parent of a compound that is named as a salt.

system: Danio rerio larvae (5 dpf); assay: optomotor response to red moving lines, difference vs DMSO (percentage points (treated minus DMSO)); higher = more of the behaviour than the DMSO vehicle control; details: 10 µM; exposure time: 3 h pre-incubation + 3 h imaging
Method: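 5-dpf wild-type zebrafish larvae were imaged in 96-well plates. They were treated with 190 Tocris FDA-approved drugs at 10 µM (1 µl/ml DMSO) for 3 h before and 3 h during imaging at 28.5 °C, 48 larvae per drug. Automated image analysis gave % time moving and optomotor responses. Values are drug group mean minus DMSO vehicle mean (n=844), in percentage points, for 10 behaviours.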

Compound	optomotor response to red moving lines
CCOc1nc2cccc(C(=O)O)c2n1Cc1ccc(-c2ccccc2-c2nnn[nH]2)cc1 [Candesartan]	4.89
O=C1CCc2cc(OCCCCc3nnnn3C3CCCCC3)ccc2N1 [Cilostazol]	-8.76
CC(C)(C#N)c1cc(Cn2cncn2)cc(C(C)(C)C#N)c1 [Anastrozole]	-3.51
CCc1c2c(nc3ccc(OC(=O)N4CCC(N5CCCCC5)CC4)cc13)-c1cc3c(c(=O)n1C2)COC(=O)[C@]3(O)CC	-8.71
COc1ccccc1Oc1c(NS(=O)(=O)c2ccc(C(C)(C)C)cc2)nc(-c2ncccn2)nc1OCCO [Bosentan]	-14
CC(C)c1nc(N(C)S(C)(=O)=O)nc(-c2ccc(F)cc2)c1/C=C/[C@@H](O)C[C@@H](O)CC(=O)O [Rosuvastatin calcium]	7.07
CCN(Cc1ccncc1)C(=O)C(CO)c1ccccc1 (stereo not given) [Tropicamide]	1.4
CCC(C)(C)C(=O)O[C@H]1C[C@@H](C)C=C2C=C[C@H](C)[C@H](CC[C@@H]3C[C@@H](O)CC(=O)O3)[C@H]21 [Simvastatin]	-5.54
C[C@]12CC[C@@H]3c4ccc(O)cc4C[C@@H](CCCCCCCCC[S+]([O-])CCCC(F)(F)C(F)(F)F)[C@H]3[C@@H]1CC[C@@H]2O (stereo not given in full)	-3.73
Nc1cc(N2CCCCC2)nc(N)[n+]1[O-] [Minoxidil]	-13.4
COc1ccc([C@@H]2Sc3ccccc3N(CCN(C)C)C(=O)[C@@H]2OC(C)=O)cc1 [Diltiazem hydrochloride]	-1.99
CCCc1nn(C)c2c(=O)[nH]c(-c3cc(S(=O)(=O)N4CCN(C)CC4)ccc3OCC)nc12 [Sildenafil citrate]	-6
CC1CNc2c(cccc2S(=O)(=O)N[C@@H](CCCNC(=N)N)C(=O)N2CC[C@@H](C)C[C@@H]2C(=O)O)C1 (stereo not given in full) [Argatroban]	-3.42
CC(C)N(CCCCOCC(=O)NS(C)(=O)=O)c1cnc(-c2ccccc2)c(-c2ccccc2)n1 [Selexipag]	-8.23
CCOc1nc2cccc(C(=O)O)c2n1Cc1ccc(-c2ccccc2-c2noc(=O)[nH]2)cc1 [Azilsartan]	-3.43
CC1(C)O[C@@H]2[C@@H](CO[C@@]3(COS(N)(=O)=O)OC(C)(C)O[C@@H]23)O1 [Topiramate]	-0.793
COc1ccc(Cl)cc1C(=O)NCCc1ccc(S(=O)(=O)NC(=O)NC2CCCCC2)cc1 [Glibenclamide]	10.2
CN1CCN(CCCN2c3ccccc3Sc3ccc(Cl)cc32)CC1 [Prochlorperazine dimaleate]	4.44
Nc1ccn([C@@H]2O[C@H](CO)[C@@H](O)C2(F)F)c(=O)n1 [Gemcitabine hydrochloride]	12.3
O=C(c1ccc(OCCN2CCCCC2)cc1)c1c(-c2ccc(O)cc2)sc2cc(O)ccc12 [Raloxifene hydrochloride]	3.63

Compound	optomotor response to red moving lines
CCOc1cc(CC(=O)N[C@@H](CC(C)C)c2ccccc2N2CCCCC2)ccc1C(=O)O [Repaglinide]	3.38
Cc1ccc(NC(=O)c2ccc(CN3CCN(C)CC3)cc2)cc1Nc1nccc(-c2cccnc2)n1 [Imatinib mesylate]	-3.1
CC(C)C(=O)OCC(=O)[C@@]12O[C@H](C3CCCCC3)O[C@@H]1C[C@H]1[C@@H]3CCC4=CC(=O)C=C[C@]4(C)[C@H]3[C@@H](O)C[C@@]12C [Ciclesonide]	-8.97
O=c1[nH]c(=O)n([C@H]2C[C@H](O)[C@@H](CO)O2)cc1C(F)(F)F [Trifluorothymidine]	9.66
COc1cc(Nc2c(C#N)cnc3cc(OCCCN4CCN(C)CC4)c(OC)cc23)c(Cl)cc1Cl [Bosutinib]	3.82
O=C(NCC1CCCCN1)c1cc(OCC(F)(F)F)ccc1OCC(F)(F)F (stereo not given) [Flecainide acetate]	-9.35
CC(C)OC(=O)C(C)(C)Oc1ccc(C(=O)c2ccc(Cl)cc2)cc1 [Fenofibrate]	16.3
C=CC(=O)N1CCC[C@@H](n2nc(-c3ccc(Oc4ccccc4)cc3)c3c(N)ncnc32)C1 [Ibrutinib]	-1.62
C[C@]12CCC(=O)C=C1CC[C@@H]1[C@@H]2[C@@H](O)C[C@@]2(C)[C@H]1CC[C@]2(O)C(=O)CO [Hydrocortisone]	13
Cc1cc2c(s1)Nc1ccccc1N=C2N1CCN(C)CC1 [Olanzapine]	4.76
Cc1cccc(C)c1OCC(C)N (stereo not given) [Mexiletine hydrochloride]	3.43
O=C1CCc2ccc(OCCCCN3CCN(c4cccc(Cl)c4Cl)CC3)cc2N1 [Aripiprazole]	6.21
Cn1cnc([N+](=O)[O-])c1Sc1ncnc2[nH]cnc12 [Azathioprine]	3.86
CCCc1nc2c(C)cc(-c3nc4ccccc4n3C)cc2n1Cc1ccc(-c2ccccc2C(=O)O)cc1 [Telmisartan]	-8.2
NC(=O)N1c2ccccc2C=Cc2ccccc21 [Carbamazepine]	-0.139
CC(C)C(=O)Nc1ccc([N+](=O)[O-])c(C(F)(F)F)c1 [Flutamide]	-10.8
COc1ccc(C[C@@H](C)NC[C@H](O)c2ccc(O)c(NC=O)c2)cc1 [Arformoterol tartrate]	-7.51
CN(C)CCc1c[nH]c2ccc(C[C@H]3COC(=O)N3)cc12 [Zolmitriptan]	2.8
C/C(O)=C(\C#N)C(=O)Nc1ccc(C(F)(F)F)cc1 [Teriflunomide]	-3.45
COc1cc(N)c(Cl)cc1C(=O)NC1CCN(CCCOc2ccc(F)cc2)CC1OC (stereo not given) [Cisapride]	-3.64
